Most compounds without a hit are left out; they make up all but 10% or so of the library.
MCF10A rereplic: inducers of DNA re-replication in MCF 10A breast cells. Potency, µM (doses to about 46.1 µM), most hits filed as activators. MCF 10A DNA re-replication, Hoechst nuclear intensity, 48 h. AID 624296. hit rate 2.9% among 350,000; note: nearly all actives have a fitted effect of over 50% in size
RORg inh: ROR gamma (mouse) transcription inhibition. Drosophila S2 Gal4-RORgamma UAS-luciferase reporter, 20 h. P51450. hit rate 5.4% among 310,000. Potency, µM (top dose mostly 53.6 µM), most hits filed as inhibitors; note: nearly all actives have a fitted effect of over 60% in size
Target sequence (P51450 whole entry, looked up, the tested form may be a part): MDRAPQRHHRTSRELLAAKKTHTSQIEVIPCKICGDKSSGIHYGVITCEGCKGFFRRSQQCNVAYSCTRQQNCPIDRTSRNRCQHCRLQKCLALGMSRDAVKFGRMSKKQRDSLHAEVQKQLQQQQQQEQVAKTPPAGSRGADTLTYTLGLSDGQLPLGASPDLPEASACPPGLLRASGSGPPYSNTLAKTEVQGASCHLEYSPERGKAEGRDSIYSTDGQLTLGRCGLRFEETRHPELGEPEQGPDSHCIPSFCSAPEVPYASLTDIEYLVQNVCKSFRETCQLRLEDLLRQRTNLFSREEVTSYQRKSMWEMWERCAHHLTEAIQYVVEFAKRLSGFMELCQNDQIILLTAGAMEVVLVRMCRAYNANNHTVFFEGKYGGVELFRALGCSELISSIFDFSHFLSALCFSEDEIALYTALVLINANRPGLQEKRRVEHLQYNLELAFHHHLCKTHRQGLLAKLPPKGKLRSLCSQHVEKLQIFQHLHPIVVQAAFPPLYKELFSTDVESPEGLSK
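Stable Schneider cell line, Gal4 DNA-binding domain fused to ROR gamma, UAS-luciferase. Cmpd 1 hr RT → CuSO4 700 uM final → 20 hr RT → luciferase reagent 10 min → luminescence.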
SW480 rereplic: inducers of DNA re-replication in SW480 colon cancer cells; SW480 DNA re-replication, Hoechst DNA content imaging, 48 h; Potency, µM (titrated, usually from 46.1 µM), usual class: activators; hit rate 1.8% among 340,000; note: nearly all actives have a fitted effect of over 55% in size
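Cells (250 per well) received 23 nL compound or DMSO by pin tool and were kept 48 hr at 37 C, 5% CO2. Nuclei were then stained with Hoechst for 40 min and scanned for DNA content.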
ELG1 DNA repair: inhibitors of ELG1-dependent DNA repair in HEK293T cells | HEK293T ELG1-luciferase reporter, luminescence, 16 h; DNA damage induced by 5-fluorouridine | Potency, µM (titrated, usually from 46.1 µM), actives largely listed as inhibitors | hit rate 2.3% among 330,000 | AID 504467; note: nearly all actives have a fitted effect of over 55% in size
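DMSO vehicle served as the neutral condition. Each well held 2,000 cells given 5-fluorouridine plus compound; after 16 hr at 37 °C/5% CO2, ONE-Glo was added and luciferase measured 30 min later.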
VP16 counter: inhibits Gal4-VP16 luciferase reporter, ROR gamma counter-screen | hit rate 3.5% among 310,000 | Drosophila S2 Gal4-VP16 UAS-luciferase, luminescence, 20 h | Potency, µM (doses to about 53.6 µM), actives largely listed as inhibitors;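 note: Gal4-VP16 expression switched on by copper sulfate through the metallothionein promoter; nearly all actives have a fitted effect of over 50% in size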
A number is an active result; 0 = inactive; ? = inconclusive; - = no result shown; [ ] = another dose, or the depositor's remark. Calls come from the whole dose curve; as a rule, active = well fitted curve in the direction sought with a large enough effect; inconclusive = small, poorly fitted or top-dose-only effect, or another doubt; inactive = no such curve, though single readings can be large; an effect the other way counts as inactive or inconclusive.

SMILES | MCF10A rereplic | RORg inh | SW480 rereplic | ELG1 DNA repair | VP16 counter
COc1ccc(/C=C2\CCCC3C2=NC(=S)NC3c2ccc(OC)cc2)cc1 (stereo unspecified) | 7.3µM | 6.3µM | 18µM | ? | 13µM
CCCN(C(=O)c1cccc(S(=O)(=O)N2CCN(C)CC2)c1)c1c(N)n(Cc2ccccc2)c(=O)[nH]c1=O | 0 | - | 0 | 0 | -
C/C(CC(=O)Nc1cccc(Cl)c1Cl)=N\NC(=O)c1ccccc1Br | 0 | ? | 0 | 0 | ?
O=C(O)c1ccc(N/N=C/c2ccc(OC(=O)c3ccccc3Cl)cc2)cc1 | 0 | 0.398µM | 0 | ? | 0.316µM
CSc1ccc(CN(C)Cc2nc3ccccc3c(=O)[nH]2)cc1 | 0 | ? | 0 | ? | ?
CCOC(=O)C1=C(CSc2nc(CC)c(C)cc2C#N)OC(N)=C(C#N)C1c1ccccc1 (stereo unspecified) | ? | 0 | 0 | 0 | 0
C/C(CCC(C)C)=N\NC(=S)Nc1cc(S(=O)(=O)N2CCOCC2)ccc1N1CCOCC1 | 0 | 11µM | 0 | ? | ?
CCOc1ccc(-c2cnc3ccccc3n2)cc1 | 0 | 3.5µM | 0 | ? | 8.9µM
COc1ccc(CCNC(=O)c2cc3c(=O)n4ccccc4nc3n(CCCN3CCOCC3)c2=N)cc1OC | 0 | 0 | ? | ? | 0
O=C(NCCc1ccc(F)cc1)C1CCCO1 (stereo unspecified) | 0 | 0 | 0 | 0 | 0
Clc1cccc(N/N=C/c2ccc(N3CCOCC3)cc2)c1 | 0 | 0 | 0 | ? | 0
Cc1[nH]nc(SCC(=O)NC2CCCC2)c1[N+](=O)[O-] | 0 | 0 | ? | ? | 0
Cc1ccc(-n2c(C)cc(/C=C3\SC(=O)NC3=O)c2C)cc1 | 0 | 0 | 0 | ? | 0
Cc1cc2n(n1)SC(Nc1cc(Cl)ccc1Cl)N2 (stereo unspecified) | 0 | 0.501µM | ? | 0 | 0.562µM
COc1ccc(NS(=O)(=O)c2ccc3oc(SC)nc3c2)cc1 | ? | ? | 0 | 0 | 0
CCOC(=S)SCC(=O)Nc1nccs1 | ? | 0 | 0 | 0 | ?
O=C(CSc1ccccc1C(=O)N1CCN(c2ccc([N+](=O)[O-])cc2)CC1)N1CCCC1 | 0 | - | 0 | 15µM | -
COc1cccc(C(=O)Oc2cc3c4c(c2)C(C)=CC(C)(C)N4C(=O)C3=O)c1 | ? | ? | 4.1µM | ? | ?
COc1ccccc1C(=O)Nc1nnc(SCC(=O)NCc2ccco2)s1 | 0 | ? | 21µM | ? | ?
COc1ccc(CCN(Cc2nc3ccccc3c(=O)[nH]2)C(=O)c2ccco2)cc1 | 0 | 12.6µM | 0 | ? | ?
COc1cc(S(=O)(=O)NCCOC23CC4CC(CC(C4)C2)C3)c(OC)cc1Cl | ? | 0 | 0 | 16.4µM | 0
COC(=O)c1ccc(COc2ccc(Cl)cc2)o1 | 0 | 0 | 0 | ? | 0
Cc1ccsc1/C=N/NC(=O)c1cc(-c2ccncc2)nc2ccccc12 | 0.73µM | 1.8µM | 1.5µM | ? | 8.9µM
O=C(Nc1cc(=O)c2ccccc2o1)N1CCOCC1 | ? | 0 | 0 | 5.8µM | 0
C/C(=C\C(=O)c1ccccc1)NNC(=O)c1ccc(Cl)cc1 | ? | 7.1µM | ? | 0 | 4.5µM
SMILES | MCF10A rereplic | RORg inh | SW480 rereplic | ELG1 DNA repair | VP16 counter
N#C/C(=C\c1ccc(O)c(Br)c1)C(=O)NCc1ccccc1 | 21µM | 0 | 8.2µM | 0 | 0
CCOc1ccc(NC(=O)N2CCC(n3nnc4cc(C)ccc43)CC2)cc1 | 0 | 0 | 14.6µM | ? | 0
O=C(NC(=S)NC1CCCCCCCCCCC1)c1cccnc1 | 0 | 0 | 0 | 0 | 0
O=C(Cn1[nH]c(=O)c2ccccc2c1=O)OCC(=O)c1ccccc1Cl | 0 | - | 0 | 0 | -
OC1C2CCC(C2)C1CN1CCOCC1 (stereo unspecified) | 0 | - | 0 | - | -
O=C1C(Cc2c[nH]c3ccccc23)NC(=S)N1C1CCCCC1 (stereo unspecified) | 0 | 20µM | 0 | 0 | ?
O=C(CS(=O)c1ccc(C(F)(F)F)cc1[N+](=O)[O-])Oc1ccc(Cl)cc1 (stereo unspecified) | 13µM | ? | ? | ? | ?
COc1cc2ccccc2cc1C(=O)NNC(=O)c1ccccc1O | - | 11µM | - | 26µM | ?
Cn1nnnc1Sc1ncnc2scc(-c3cccc(S(C)(=O)=O)c3)c12 | 4.61µM | - | 0 | ? | -
COc1ccc(-n2ncc3c2CC(C)(C)CC3NC(=O)CN2CCOC2=O)cc1 (stereo unspecified) | 0 | 0 | 0 | 0 | 0
CCC(=O)[C@@]1(C)[C@H](C)C[C@@H]2[C@@H]3CCC4=CC(=O)C=C[C@@]4(C)[C@H]3[C@H](O)C[C@]21C | 0 | 0[2.98 µM] | 0 | - | 0
CCc1cc(SC#N)cc(C)c1NC(=O)CCl | 16µM | 0 | 23µM | ? | 0
COc1ccc(/C=C(/NC(=O)c2ccc(OC)c(OC)c2)C(=O)NCCCn2ccnc2)cc1 | 0 | 0 | 0 | 0 | 0
O=c1c(-c2cccc(F)c2)nc2cncnc2n1Cc1ccccc1Cl | - | 0 | - | - | 0
Cc1c(C(=O)NNC(=O)c2ccncc2)oc2ccc(Br)cc12 | 0 | - | 0 | 0 | -
Cc1ccc(S(=O)(=O)/N=C(/Nc2cccc(O)c2)c2ccccc2)cc1 | 0 | ? | 0 | 0 | 0
COc1cc2c(cc1OC)CN(CC(=O)Nc1ccccc1C(=O)NC1CC1)CC2 | 0 | - | 0 | 0 | -
Cc1ccc(/C=N/NC(=O)c2ccoc2C)s1 | 0 | ? | 0 | ? | ?
Cc1ccc(NC(=S)NC(=O)c2ccc(F)cc2)cc1S(=O)(=O)Nc1ccccc1Cl | ? | 4.5µM | 0 | ? | 6.3µM
O=C1OCCC1(c1ccccc1)c1ccccc1 | 0 | - | 0 | 0 | -
COc1cccc(-c2nc(CCl)cs2)c1OC | ? | 0 | ? | ? | 0
C/C(=N\NC(=S)Nc1ccc(C)cc1)c1cccc(N)c1 | 0 | 2.8µM | 0 | 0 | 13µM
CC(=O)N[C@@H]1C(O[C@H]2O[C@H](C(=O)O)C(O)[C@H](O)[C@H]2O)[C@H](O)[C@@H](CO)O[C@H]1O[C@@H]1C(C(=O)O)O[C@@H](O[C@H]2[C@H](O)[C@@H](CO)OC(O)[C@@H]2NC(C)=O)[C@H](O)[C@H]1O (stereo partly specified) | 0 | 0 | 0 | - | 0
CCN1CCN(c2cc(C)nc(-c3ccccc3O)n2)CC1 | 0 | 0 | 0 | 0 | 0
COc1cc(OC)c(OC)cc1CNC(=O)c1cc(=O)c2ccccc2o1 | 0 | 0 | 0 | ? | 0
SMILES | MCF10A rereplic | RORg inh | SW480 rereplic | ELG1 DNA repair | VP16 counter
NC(=O)[C@@H]1CCCN1C(=O)c1ccc2nc(Cc3cccc(Cl)c3)oc2c1 | 0 | 0 | 0 | 0 | 0
COc1ccccc1-c1cc(NCc2cnc(C)cn2)ncn1 | - | 0 | - | - | 0
O=C(N/N=C/c1ccccc1C(=O)O)c1cccc(S(=O)(=O)N2CCOCC2)c1 | 0 | - | 0 | 0 | -
COc1cccc(/C=N/n2c(N)c(S(=O)(=O)c3cccs3)c3nc4ccccc4nc32)c1OC | 3.7µM | 0 | 12µM | ? | 0
Cc1cc(-c2nc(-c3ccc(C(C)(C)C)cc3)no2)no1 | 0 | 0 | ? | ? | 0
CN(C)c1ccc(C(CNS(=O)(=O)c2ccc(F)cc2)c2c[nH]c3ccccc23)cc1 (stereo unspecified) | 21µM | ? | 0 | 0 | 0
COc1c(C)cc(Br)cc1C(=O)Nc1ccc(Cc2ccncc2)cc1 | 16.4µM | ? | ? | ? | ?
